The full ranking holds about 68,000 sequences; the median of “fluorescence intensity (a.u.)” is about 9,100, and the highest 2% start at about 16,000. For the sample, the highest values were picked, then their nearest neighbours and some sequences at random.
Biological target: OsWRKY34 (Oryza sativa, UniProt Q0JBA9 1-250)
Assay: protein-binding microarray (RPBM); PBS, 2% BSA, 51.3 ng/ul salmon testes DNA, 50 uM zinc acetate, 200 nM TF, 25 C, 1 h; high values mean tight binding
Conditions: protein: recombinant; tags: N-terminal polyhistidine and DsRed monomer fusion (pET32a); label: CyDye5-dUTP incorporated in the synthesized complementary strand; 3' TTTTT single-stranded linker to array surface; dsDNA, one strand shown
Method in brief: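 The binding signal is fluorescence intensity per array feature (arbitrary units). Readings came from an Axon 4000B scanner after a washed, 2% BSA-blocked, double-stranded custom Agilent array had been incubated for 1 h at 25 °C with 200 nM protein and 50 µM zinc acetate. The protein was a Ni–NTA-purified transcription factor fused N-terminally to polyhistidine and DsRed, expressed in E. coli BL21-CodonPlus.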

Sequence of OsWRKY34 (Q0JBA9 entry or part of it): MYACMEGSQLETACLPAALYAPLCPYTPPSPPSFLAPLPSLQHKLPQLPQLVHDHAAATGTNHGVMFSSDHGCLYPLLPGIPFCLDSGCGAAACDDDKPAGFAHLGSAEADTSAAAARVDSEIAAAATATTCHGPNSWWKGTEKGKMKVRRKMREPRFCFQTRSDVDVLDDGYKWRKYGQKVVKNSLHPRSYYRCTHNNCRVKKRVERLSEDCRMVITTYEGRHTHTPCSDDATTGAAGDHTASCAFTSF

Point of comparison: “GCTGCACAGCTAGTCAACACAAGCTAGTCAAACCGTTGACCGGAGTCACCTAGTGCAG”, binding signal 19200 fluorescence intensity (a.u.). Against it:
- AAGTTATAAGATGTTTTGACTTTGGTCAAAGTCAAACTGCCGGAGTCACCTAGTGCAG — lower, 14600 fluorescence intensity (a.u.)
- TTATAAGATGTTTTGACTTTGGTCAAAGTCAAACTATTTCCGGAGTCACCTAGTGCAG — lower, 16600 fluorescence intensity (a.u.)
- TATTGACTTTGGTCAAAGTCAAACTGTTTTAAATTTCACTCGGAGTCACCTAGTGCAG — lower, 10500 fluorescence intensity (a.u.)
- TTTGATTTTGGTCAAAGTCAAACTACTCTAAGTTTGACTACGGAGTCACCTAGTGCAG — lower, 13400 fluorescence intensity (a.u.)
- CGCTCACTCGTCTCCTCTCGGTTTCTTTCTCTCTCTCTCTCGGAGTCACCTAGTGCAG — lower, 8160 fluorescence intensity (a.u.)
- TATCACGATATTCTACCTCGCTCTCATGGGCTAGATCACCCGGAGTCACCTAGTGCAG — lower, 9500 fluorescence intensity (a.u.)
- CCTTGTACCTCTGTCCAGATTCATTGTACTAAGATATGTCCGGAGTCACCTAGTGCAG — lower, 8540 fluorescence intensity (a.u.)
- CTCTCTCTCTCTCTGCAGCTAGGCCATATGCATCTCTCCTCGGAGTCACCTAGTGCAG — lower, 9070 fluorescence intensity (a.u.)
- GCATTCACTCCATCGCACCACTTCATGCCGCAAAATGTTTCGGAGTCACCTAGTGCAG — lower, 9970 fluorescence intensity (a.u.)
- AAGCTAGTCAAACCGTTGACTACCACTGTCTTTGTTGCGCCGGAGTCACCTAGTGCAG — lower, 16800 fluorescence intensity (a.u.)
- AACCATCATGACCGGCTACCACTAAGCTGCGCCTGTCTACCGGAGTCACCTAGTGCAG — lower, 8700 fluorescence intensity (a.u.)
- AACCAAACAACCGTTGTCTTGGCACAGCTGTCGCAACCTGCGGAGTCACCTAGTGCAG — lower, 8200 fluorescence intensity (a.u.)
- ATACGAGCCAAAGACCGTTGACAAGCTAGTCAACAGTCATCGGAGTCACCTAGTGCAG — lower, 8910 fluorescence intensity (a.u.)
- TTTTGTCTACTGCGCCTACCACGCCGTTGTCCACTACCTCCGGAGTCACCTAGTGCAG — lower, 10400 fluorescence intensity (a.u.)
- CCTCGAGCTGTGCACGGCTGGTTCGTCTCGCGCCGCTTATCGGAGTCACCTAGTGCAG — lower, 10900 fluorescence intensity (a.u.)
- TCAGTGTCGGCCGCGATGTCTTTGCAGCTTTGCTGGTTTTCGGAGTCACCTAGTGCAG — lower, 8090 fluorescence intensity (a.u.)
- GGTATTGTTGATACTTTCAGTTTTCGCATTTGTTCGCTTCCGGAGTCACCTAGTGCAG — lower, 9230 fluorescence intensity (a.u.)
- AAACTTAGCAAGAGCTCTGACCTATTGGAAAATTTTCTTTCGGAGTCACCTAGTGCAG — lower, 9480 fluorescence intensity (a.u.)
- GACCTATTTTCGCGATTTTCCCCGGTTGACCACTACTTTTCGGAGTCACCTAGTGCAG — lower, 13100 fluorescence intensity (a.u.)
- TTTCGTGATTTTCCCCGGTTGGCCACTACTTTTGCGATTTCGGAGTCACCTAGTGCAG — lower, 9570 fluorescence intensity (a.u.)
- AGATTTGGTTTTTTAGGCCGGTTTTTCGTTTTGTCGCCCTCGGAGTCACCTAGTGCAG — lower, 8750 fluorescence intensity (a.u.)
- GGACCTACTTTCGCGATTTTCCCCGGTTGGCCACTACTTTCGGAGTCACCTAGTGCAG — lower, 18800 fluorescence intensity (a.u.)
- TATATATATTTATCACCGGTTTATTTTGGTCTGGTCTTTTCGGAGTCACCTAGTGCAG — lower, 13000 fluorescence intensity (a.u.)
- ATATTTGGTTTTTTTTCGTACTTTTTTTCGCCCGGTTTTTCGGAGTCACCTAGTGCAG — higher, 20800 fluorescence intensity (a.u.)
- CAGGACTGCGTGCTCCTTCTCGTTGTTCCTTACTCACCTTCGGAGTCACCTAGTGCAG — lower, 9560 fluorescence intensity (a.u.)
- CTACTGCTTTCTTTCTTTCTCTATTGCAGTCTACCTCCTACGGAGTCACCTAGTGCAG — lower, 11400 fluorescence intensity (a.u.)
- CTTTTGACTGCCACAGTGTGTTAGGTATATGTTTGTTTCACGGAGTCACCTAGTGCAG — lower, 11700 fluorescence intensity (a.u.)
- TCTTCCTCATGCGATTTGGTTGGTTGGTTTGACGCTACACCGGAGTCACCTAGTGCAG — lower, 13600 fluorescence intensity (a.u.)
- GGGTGTGTGCGCATGTGTGTTTGTCGTGTATTAAAAAAAACGGAGTCACCTAGTGCAG — lower, 9130 fluorescence intensity (a.u.)
- TTAATTATTTCTTGGTATTTGGGTTAAGGGTGGTTGTGCCCGGAGTCACCTAGTGCAG — lower, 12600 fluorescence intensity (a.u.)
- TCTACTTTTCTCCACTCTTTTGCTATAGGGGCTGGGGTGGCGGAGTCACCTAGTGCAG — lower, 14200 fluorescence intensity (a.u.)
- TATCTTAGGGCATGTTTGGTTGTACGGATCGTACCTGACTCGGAGTCACCTAGTGCAG — lower, 9620 fluorescence intensity (a.u.)
- GATGGCTACCTAGCTGACACGCAACGCCGGCCTCCGGATCCGGAGTCACCTAGTGCAG — lower, 10600 fluorescence intensity (a.u.)
- GAATCATGTGCTATCTCGTTAATTATCTGCTCTTTTAGCTCGGAGTCACCTAGTGCAG — lower, 9000 fluorescence intensity (a.u.)
- TATATATATGTGTGTGTGTGTGTGTGTGTGTGTGTGTGTGCGGAGTCACCTAGTGCAG — lower, 10100 fluorescence intensity (a.u.)
- TATATATATATATATATATATATATATATGTGTGTGTGTGCGGAGTCACCTAGTGCAG — lower, 13700 fluorescence intensity (a.u.)
- TGGTGGTTTTCGTCGTCGTCGTCGTCGTCGGCTTCATATACGGAGTCACCTAGTGCAG — lower, 10100 fluorescence intensity (a.u.)
- AGCAGATGGAGTATATCTTTAGCTAATTAAGCTATAGCTACGGAGTCACCTAGTGCAG — higher, 23000 fluorescence intensity (a.u.)
- GGGCGTGGTGGTGGTGGTGGTGGTTATACGGTTTTCGGTTCGGAGTCACCTAGTGCAG — higher, 25900 fluorescence intensity (a.u.)
- TTAATTATATGCTAATGGCTAACCTTATTTTACGTATCTTCGGAGTCACCTAGTGCAG — lower, 8180 fluorescence intensity (a.u.)
- TATATATATATATATATATATATATATATATGGTGGTGTTCGGAGTCACCTAGTGCAG — higher, 20500 fluorescence intensity (a.u.)
- TATATATATATATATATATATATATATGTGTGTGTGTGTTCGGAGTCACCTAGTGCAG — lower, 14600 fluorescence intensity (a.u.)
- TATATATATATATATATATATATATATATATATGTGTGTGCGGAGTCACCTAGTGCAG — lower, 18100 fluorescence intensity (a.u.)
- TATATATATATATATATATGTGTGTGTGTGTGTGTATGGTCGGAGTCACCTAGTGCAG — lower, 9770 fluorescence intensity (a.u.)
- TGGGTTTGTGGGTTATGTTTCGGTGCGTGCCGATAGTATACGGAGTCACCTAGTGCAG — lower, 14300 fluorescence intensity (a.u.)

Reference: PMC7819943, “Rice protein-binding microarrays: a tool to detect cis-acting elements near promoter regions in rice”
